Measurements: PubChem BioAssay (EPA / NIEHS)
Where “and” joins values, the source holds several entries; their conditions need not be identical. Equal values may be shown once. Some compounds were tested as several samples or in several runs, with calls that do not always agree. Calls of active or inactive are those of the source. Rule for the calls: active = hit-call score of the fitted dose curve at least 0.9, where 1 is the maximum; inactive = score below 0.9.

read-out: Epidermal growth factor receptor (EGFR), EGFR (gene 1956); experiment: BSK_BE3C_EGFR: BioMAP Diversity Plus: BE3C Assay for Epidermal growth factor receptor (EGFR) Biomarker Activity (AID 2284281); conditions: primary human bronchial epithelial cells
Description: BSK_BE3C is a cell-based, multiplexed-readout assay that uses bronchial epithelial cell, a human lung primary cell, with measurements taken at 24 hours after chemical dosing in a 96-well plate.BSK_BE3C_EGFR is an assay component measured in the BSK_BE3C assay. It measures EGFR antibody related to regulation of gene expression using ELISA technology.Data from the assay component BSK_BE3C_EGFR was analyzed at the endpoint, BSK_BE3C_EGFR, in the positive analysis fitting direction relative to DMSO as the negative control and baseline of activity. Using a type of binding reporter, gain or loss-of-signal activity can be used to understand protein changes. To generalize the intended target to other relatable targets, this assay endpoint is annotated to the 'kinase' intended target family, where the subfamily is 'receptor tyrosine kinase'.
The levels of cell surface (or secreted, indicated by the prefix "s") biomarker endpoints were measured by ELISA. Overt cytotoxicity to cells in confluent adherent cultures (all systems other than the BT system) was assessed by measuring total protein levels using sulforhodamine B (SRB) staining in parallel cultures at the time of biomarker measurements, indicated as SRB endpoints. For proliferation assays for adherent cell types, individual cell types are cultured at sub-confluence and relative cell numbers quantified by SRB staining at time points optimized for each system (48 h: 3C and CASM3C systems; 72 h: BT and HDF3CGF systems; 96 h: SAg system). SRB was performed by staining cells with 0.1% SRB after fixation with 10% TCA and reading wells at 560 nm.Viability and proliferation of PBMC (T cells) was quantified by Alamar Blue reduction for the SAg and BT systems. For PBMC viability (referred to as PBMC Cytotoxicity within the assay endpoint names), cells were plated (75,000/well in a 96-well plate) and then chemical samples added for 1 h before addition of activators, SEB and TSST-1 (20 ng/mL final concentration each). Cells were incubated for 90 h. Then, Alamar Blue (20 uL/well) (Invitrogen, Cat DAL1100) was added for 6 h, and the plates were read with a fluorescence microplate reader at 546/580 nm (excitation/emission). For PBMC proliferation, cells were plated and activated as above but incubated for only 16 h prior to addition of Alamar Blue. Plates were read after 6 h.

outcome, inactive:
CN(C)Cc1cc(C(C)(C)C)c(O)c(C(C)(C)C)c1, CC(C)C1OCCN1CCOC(=O)NCCCCCCNC(=O)OCCN1CCOC1C(C)C (stereo not drawn), OC(C(F)(F)F)(C(F)(F)F)C(O)(C(F)(F)F)C(F)(F)F, CCCCC(CC)COC(=O)C=Cc1ccc(OC)cc1 (stereo not drawn), Cc1c(C(N)=O)cc([N+](=O)[O-])cc1[N+](=O)[O-], COc1cc(CNC(=O)CCCC/C=C/C(C)C)ccc1O, CCC[Si](OC(C)=O)(OC(C)=O)OC(C)=O, C1CN(CCOCCN2CCOCC2)CCO1, CC[N+](CC)(CC(=O)Nc1c(C)cccc1C)Cc1ccccc1 (tested in a mixture with another compound), COc1ccc(C(=O)c2ccccc2O)c(O)c1, COc1ccccc1Oc1c(NS(=O)(=O)c2ccc(C(C)(C)C)cc2)nc(-c2ncccn2)nc1OCCO

AC50, active:
OC(C(F)(F)F)(C(F)(F)F)C(O)(C(F)(F)F)C(F)(F)F 22.7 µM, O=[N+]([O-])c1cc(S(=O)(=O)Nc2ccccc2)ccc1Nc1ccccc1 20 µM and 19.6 µM
